# High-throughput results as filed in PubChem.
# The list is not random: actives were taken first. Their share in the collection is about 2.3%.
# Gli-Sufu block: Gli-Sufu pathway antagonists, primary screen, luciferase luminescence, Sufu-KO-LIGHT cells, uHTS. inhibition, % at 5 µM. actives 0.74% (n = 340,000). AID 588413, 2011. Sufu-KO-LIGHT fibroblasts, Gli luciferase reporter luminescence;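 active means inhibition above about 55%, limit read from the data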;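 further: 0% = DMSO-treated cells and 100% = wells with medium but no cells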
# Jurkat NFkB inh: inhibitors of induced NF-kB luciferase reporter, primary screen, TCR NF-kB activation inhibitor project, cell-based, luminescence, uHTS; inhibition, % at 4 µM; Jurkat, PMA/ionomycin-induced NF-kB luciferase reporter; actives 0.53% (n = 330,000); in the data active means inhibition above about 50%
# Shn3 3UTR inh: reduction of Shn3 3'UTR firefly luciferase signal, primary screen, Schnurri-3 inhibitor project, cell-based, Clone20 osteoblasts, set 2; Clone20 osteoblast Shn3 3'UTR firefly luciferase, 24 h; inhibition, % at 12.5 µM; actives 0.52% (n = 360,000); AID 588674, 2011;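 active means mean inhibition of at least 75% with every replicate also reaching 75%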;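 further: 0% = median of neutral control wells and 100% = pilot-screen positive control compound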
# H9c2 TAG inh: inhibitors of triacylglycerol accumulation, primary screen, cell-based, uHTS, fluorescence, H9c2 | H9c2 cells, Nile Red lipid (TAG) fluorescence; cells loaded with 200 µM oleic acid | AID 651582, 2012 | actives 0.66% (n = 230,000) | inhibition, % at 12.5 µM;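 active means pattern-corrected inhibition of lipid staining of at least 50% with the nuclear-stain viability signal not falling by more than 50%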;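 further: 0% = DMSO wells and 100% = triacsin C control wells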
# aSyn UTR inh: MLPCN primary screen, SNCA 5' untranslated region; AID 1813, 2009; alpha-synuclein 5'UTR reporter, inhibitor activity; inhibition, % (tested at 7.5 µM); actives 0.82% (n = 300,000); in the data active means inhibition above about 60%;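 further: H4 neuroglioblastoma cells stably carrying SNCA 5'UTR luciferase fusion; 0% = DMSO wells and 100% = positive control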
# 697 NFkB inh: inhibitors of PMA/ionomycin-induced NF-kB reporter, 697 cells, primary screen, B-cell NF-kB inhibitor project, cell-based, luminescence, uHTS. actives 0.33% (n = 330,000). inhibition, % at 4 µM. 697 B-cell NF-kB luciferase reporter, 16 h; in the data active means inhibition above about 35%
# Jurkat NFkB conf: PMA/ionomycin-induced NF-kB reporter inhibitors, Jurkat retest, confirmation, T-cell NF-kB inhibitor project, cell-based, luminescence, single concentration | AID 435020, 2010 | shares compounds with Jurkat NFkB inh | actives 27% (n = 2,700) | inhibition, % at 4 µM | Jurkat NF-kB luciferase, 16 h;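 active means inhibition reaching about 45% at 4 µM in either replicate, limit read from the data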;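 further: plate controls were PMA/ionomycin stimulated DMSO wells for no effect and unstimulated DMSO wells for full effect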
# 697 NFkB conf: PMA/ionomycin-induced NF-kB reporter inhibitors, 697 retest, confirmation, B-cell NF-kB inhibitor project, cell-based, luminescence, single concentration. shares compounds with 697 NFkB inh. 697 B-cell NF-kB luciferase, 16 h. inhibition, % at 4 µM. actives 35% (n = 2,000); in the data active means inhibition mostly above about 28%, no sharp cut-off; inactive means mostly below about 22%
# Active calls of the source: *; i = inactive; . = no result given.
SMILES,Gli-Sufu block,Jurkat NFkB inh,Shn3 3UTR inh,H9c2 TAG inh,aSyn UTR inh,697 NFkB inh,Jurkat NFkB conf,697 NFkB conf
CCOc1cccc(C(=O)Nc2ccc3ccccc3c2)c1,-113,-185,-20,.,22,-449,-145,-490
NC1=NC[C@H](Cc2ccc(O)cc2)N1CCCCC1CCCCC1,59*,79*,77,1,-7,41*,50*,40*
O=C(Nc1ccc2ccccc2c1)c1ccc(Cl)cc1,-113,-215,-18,.,-23,-476,-126,-486
CC(/C=N/Nc1nc2ccccc2[nH]1)=C\c1ccccc1,-74,-224,-10,10,-70,-335,-91,-191
CCN(CC)c1ccc(C(=O)N/N=C(\C)c2cccnc2)cc1,-24,-7,-5,3,-15,6,.,.
Cc1ccc2nc(-c3ccc(NC(=O)CCN4C(=O)c5ccccc5C4=O)cc3)sc2c1,-52,-187,22,.,-171,-260,-171,-192
COc1ccc(C(=O)Nc2ccc([N+](=O)[O-])cn2)c(OC)c1,-77,-167,-10,-1,-5,-223,-95,.
COc1ccc(-c2cc3nc4n(c(=O)c3s2)CCCCC4)cc1,-86,-173,-10,-13,-17,-267,-120,-322
COc1ccc(/C=C2\SC(=O)N(CCCC(=O)Nc3cc(Cl)ccc3C(=O)O)C2=O)cc1,74*,73*,71,4,.,92*,83*,90*
Cc1c(C(C)(C)C)sc(=NC(=O)c2ccccc2O)n1C,-87,-193,-6,.,-125,-226,-113,.
O=C(Nc1ccc(S(=O)(=O)Nc2ccc(F)cc2)cc1)c1ccc(CN2CCOCC2)cc1,4,63*,22,-6,24,47*,63*,19
COc1ccc2nc(NC(=O)Nc3ccccc3)sc2c1,-91,-223,-27,8,6,-335,-128,-317
CCCCNc1nc(N)nc(-c2cc(Cl)ccc2O)n1,-95,-135,-80,.,-67,-290,.,-233
COc1ccc(NC(=O)/C(Cl)=C(/Cl)S(=O)Cc2ccccc2Cl)cn1 (stereo not drawn),72*,100*,.,.,.,-349,98*,-110
COc1ccccc1OCc1cc(C(=O)N(C)CCC2CCCCO2)no1 (stereo not drawn),-78,-92,-98,4,-96,-86,.,.
C#CC(=O)N(c1cc(OC)ccc1OC)C(C(=O)NC1CCCC1)c1cccs1 (stereo not drawn),86*,95*,90*,.,25,99*,85*,105*
C[C@H]1O[C@@H](O[C@H]2[C@@H](O)C[C@H](O[C@H]3[C@@H](O)C[C@H](O[C@H]4CC[C@@]5(C)[C@H](CC[C@@H]6[C@@H]5C[C@@H](O)[C@]5(C)[C@@H](C7=CC(=O)OC7)CC[C@]65O)C4)O[C@@H]3C)O[C@@H]2C)C[C@H](O)[C@@H]1O,-29,96*,-23,12,112*,92*,97*,93*
Cc1ccc(Nc2nc(-c3c(C)nc4ccccn34)cs2)cc1,62*,83*,52,.,44,-396,62*,-54
COc1cccc(OCc2ccc(Cl)cc2)c1C#N,-248,-214,-30,-28,-21,-488,-213,-479
CCOc1ccc(S(=O)(=O)Nc2ccc(C(=O)NCC(c3ccc(OC)cc3)N3CCOCC3)cc2)cc1 (stereo not drawn),2,-7,-7,-20,.,1,.,.
O=C(Nc1ccc(-c2nc3ccccc3s2)c(O)c1)C1=COCCO1,-75,-242,-10,.,-80,-335,-72,-134
N=c1cc(C2(O)CCCCC2)n2c(nc3ccccc32)s1,-106,-161,-47,.,-22,-284,-89,-214
CCCCCn1c(=O)[nH]c2cc(C(=O)N3CCN(Cc4ccc5c(c4)OCO5)CC3)ccc2c1=O,57*,64*,75,-5,0,105*,77*,85*
Cc1sc2ncnc(N3CCN(CCOc4ccc(Cl)cc4)CC3)c2c1C,74*,57*,85*,.,-40,56*,46,35*
Cc1ccoc1C(=O)Nc1ccc2ccccc2c1,-179,-211,15,.,27,-444,-122,-388
SMILES,Gli-Sufu block,Jurkat NFkB inh,Shn3 3UTR inh,H9c2 TAG inh,aSyn UTR inh,697 NFkB inh,Jurkat NFkB conf,697 NFkB conf
Cc1cccc(-c2cc3nc4c(c(NCc5ccco5)n3n2)CCCC4)c1,-58,-154,4,.,-93,-264,-99,-295
O=C(Oc1ccc2ccccc2c1Cl)N1CCCCCC1,-77,-307,-38,.,-21,i,-140,i
CCOC(=O)C1=C(NC(=S)NC(=O)c2ccccc2)c2ccccc2CC1C(C)C (stereo not drawn),0,-29,27,-17,6,i,.,i
CS/C(=C\[N+](=O)[O-])Nc1ccc(Cl)cc1,-9,17,-10,.,-3,21,.,.
O=c1cnn([C@@H]2O[C@H](CO)[C@@H](O)[C@H]2O)c(=O)[nH]1,15,4,18,0,8,i,.,i
Cc1ccn2cc(CCNC(=O)COc3ccccc3)nc2c1,2,-12,6,-7,-12,35,.,-12
CC(=O)N[C@@H](Cc1c[nH]c2ccccc12)C(=O)OCc1cc(C(F)(F)F)cc(C(F)(F)F)c1,-4,-6,-18,8,.,-2,.,.
Fc1ccc(NC(=S)N2CCCN(c3ccc(C(F)(F)F)cn3)CC2)c(F)c1,14,66*,89*,-12,10,54*,19,8
Cc1cc(NC(=O)CSc2nc3c(sc4ccccc43)c(=O)n2CCCN2CCOCC2)n[nH]1,-77,59*,-90,.,-17,38*,59*,27
Cc1ccc(C(=O)NC(NCC2CCCO2)C(Cl)(Cl)Cl)cc1 (stereo not drawn),14,6,14,.,8,-7,.,.
Cn1cc(Cl)c(C(=O)Nc2nc3ccccc3s2)n1,-91,-89,-28,.,-30,-256,.,-267
O=C(Nc1ccc2c(c1)CCC2)c1ccccc1F,.,-177,-29,.,-8,-251,-145,-224
Cc1ccn2c(c1)nc(=S)n2C(=O)c1ccccc1,-48,-119,16,.,-100,i,.,-405
O=C(Nc1nc2ccc(F)cc2s1)c1cccs1,-71,-192,-67,14,-223,-238,-118,.
